Screens from PubChem BioAssay.
In the library only some 1.8% were active in any assay of this set; here they are far more common.
UBC9 SUMO inh = SUMOylation inhibition; AID 2006; inhibition, % at 35 µM; actives 0.36% (n = 290,000); P63279; HTRF SUMOylation assay, SAE1/SAE2 + UBC9, in vitro; in the data active = inhibition above about 50%, passing the limit was not always enough
Target sequence (P63279 whole entry, looked up): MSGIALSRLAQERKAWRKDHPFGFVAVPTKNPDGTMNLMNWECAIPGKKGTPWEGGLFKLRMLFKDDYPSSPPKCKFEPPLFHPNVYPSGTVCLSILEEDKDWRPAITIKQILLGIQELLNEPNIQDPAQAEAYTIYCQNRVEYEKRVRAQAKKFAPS
PHOSPHO1 block = PHOSPHO1 (human) inhibition. Q8TCT1. recombinant PHOSPHO1, absorbance phosphatase assay. inhibition, % at 13.3 µM. actives 1.1% (n = 290,000); in the data active = inhibition above about 60%
Target sequence (Q8TCT1 whole entry, looked up): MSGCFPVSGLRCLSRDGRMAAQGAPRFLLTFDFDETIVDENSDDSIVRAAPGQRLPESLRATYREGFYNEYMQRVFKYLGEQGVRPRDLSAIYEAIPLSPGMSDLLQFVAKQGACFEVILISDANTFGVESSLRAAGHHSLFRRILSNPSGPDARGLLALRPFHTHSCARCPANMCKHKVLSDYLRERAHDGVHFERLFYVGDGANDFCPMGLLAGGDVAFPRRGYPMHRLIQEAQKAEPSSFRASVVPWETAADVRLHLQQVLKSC
p-CIP stab down = p/CIP protein destabilization; Q05BA5; F442A p/CIP-EGFP cells, EGFP fluorescence, 16 h; decrease of EGFP signal, % at 10 µM; actives 0.01% (n = 290,000); AID 1984;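 active = EGFP signal decrease of at least 30% at 10 µM or well 3 SD below plate mean, unless failing retest; inactive = the rest, including hits failing retest or dose response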
NadD block = blocks S. aureus nicotinate mononucleotide adenylyltransferase. purified NadD enzyme, colorimetric absorbance read-out. inhibition, % at 20 µM. actives 0.78% (n = 360,000). AID 602399; in the data active = inhibition above about 26%
Hits are given with their value; n = inactive; x = not tested or not shown.

SMILES | UBC9 SUMO inh | PHOSPHO1 block | p-CIP stab down | NadD block
COc1cccc(NC(=O)C2(C)CCN2C(=O)Cc2ccc(C(C)C)cc2)c1 (centres undefined) | x | x | x | n
N#CCCN1CCN(C(=S)c2ccc(-c3cc(Cl)ccc3Cl)o2)CC1 | n | 73.5 | n | n
NC(=O)c1oc2ccccc2c1NC(=O)c1nc2ccccc2s1 | n | n | n | n
COc1ccc(NC(=O)[C@@H](NC(=O)N2C[C@H]3C[C@@H](C2)c2cccc(=O)n2C3)C(C)C)cc1OC | n | n | n | n
Cc1cccc(C)c1NC(=O)C1c2cccc[n+]2CC(=O)N1Cc1ccc2c(c1)OCO2 (centres undefined) | n | n | n | n
O=C(COC(=O)Cc1ccc(S(=O)(=O)N2CCOCC2)s1)Nc1ccc([N+](=O)[O-])cc1 | x | x | x | n
CCOC(=O)CN1NC2(CCCCC2)NC1=S | n | 100.3 | n | n
COC(=O)c1[nH]c2ccc(C)cc2c1NC(=O)CN1CCc2cc(OC)c(OC)cc2C1 | n | 69 | n | n
CCOC(=O)CCC(=O)Nc1cc(S(=O)(=O)N2CCOCC2)ccc1N1CCCCC1 | x | x | x | n
CCOc1ccc(C2CC(c3ccc(CC)cc3)Nc3nc(N)nn32)cc1 (centres undefined) | n | n | n | n
COc1ccc(C(=O)CSc2nnc(CCc3ccccc3)n2-c2ccccc2)cc1 | n | 79.0 | n | n
O=[N+]([O-])c1cc(Cl)c(O)c2ncccc12 | 59.1 | n | n | n
COc1ccc(C(=O)NC(=S)N2CCC(C)CC2)cc1 | n | 68.7 | n | n
CC(C)(C)OC(=O)N1CCc2onc(-c3ccc(N)cc3)c2C1=O | x | x | x | n
O=C(CCc1nnc(CCCCc2ccccc2)o1)NCCN1CCCCC1=O | n | 60 | n | n
O=C(NC(=S)N1CCCCC1)C12CC3CC(CC(C3)C1)C2 | n | 84 | n | n
Cn1nccc1C(=O)NC(=S)Nc1sc2c(c1C#N)CCCCC2 | n | 67.5 | n | n
Cc1cc(/C=C2/SC(=S)N(c3cccc(C(F)(F)F)c3)C2=O)c(C)n1-c1cccnc1 | x | x | x | 44.2
COC(=O)c1cc(C)nc2c1C(=O)C(=O)C=C2N1CCOCC1 | 98.7 | x | n | n
Cc1cc(Cl)ccc1N=c1ssnc1Cl | n | 96 | n | n
O=C(CCl)NC(Cc1ccccc1)C(=O)OCC(=O)c1ccc(-c2ccccc2)cc1 (centres undefined) | x | x | x | n
COc1ccc(OC)c(N=c2ssnc2Cl)c1 | n | n | n | n
CC1CC(C)CN(S(=O)(=O)c2ccc(C(=O)Nc3nnc(-c4cccs4)o3)cc2)C1 (centres undefined) | n | n | n | n
CC(C)N(C(=O)CSc1nnc(-c2cc3ccccc3cc2O)n1Cc1ccco1)C(C)C | n | n | n | n
COc1ccccc1NC(=S)Nc1cccc2cnccc12 | 51.2 | n | n | n
SMILES | UBC9 SUMO inh | PHOSPHO1 block | p-CIP stab down | NadD block
O=C(NCc1ccco1)c1cc(-c2cccs2)nc2ccccc12 | n | n | n | n
CC1CC1C(=O)Nc1nc(-c2ccccn2)cs1 (centres undefined) | n | 77.5 | n | n
Cc1ccc(NC(=O)CSc2nccc(=O)[nH]2)c(S(=O)(=O)N2CCOCC2)c1 | n | 63.6 | n | n
CC(C)[C@H](NC(=O)c1ccccc1Cl)C(=O)Nc1nc(-c2ccccn2)cs1 | n | n | n | n
Cc1cc(NC(=O)CN2C(=O)NC(CC(C)C)C2=O)ccc1Br (centres undefined) | x | x | x | n
O=C(CSc1ncccc1-c1nc2ccccc2[nH]1)N1CCCCC1 | n | 89.4 | n | n
O=C(c1ccc(F)c(S(=O)(=O)N2CCOCC2)c1)N1CCN(c2ccc(F)cc2)CC1 | x | x | x | n
N#CC1=C(N)OC2=C(CC/C2=C\c2ccccc2)C1c1ccccc1 (centres undefined) | n | n | n | 33.0
COc1cc(CNC(=O)c2ccccc2NC(=O)C2=C(C)OCCS2)cc(OC)c1OC | n | n | n | n
CC(C)CN(C(=O)COC(=O)c1cc2ccccc2cc1O)c1c(N)n(Cc2ccccc2)c(=O)[nH]c1=O | x | x | x | n
Cn1c(C(=O)N2COCC2(C)C)cc2c(=O)n3ccccc3nc21 | 53.1 | n | n | n
COc1cc(C(=O)NNC(=S)NC(=O)c2ccc(Cl)cc2)cc(OC)c1OC | n | 69.0 | n | n
Cc1ccccc1OCc1nc2ccc(S(=O)(=O)N3CCOCC3)cc2[nH]1 | n | 97.9 | n | n
